In the library only some 5.1% were active in any assay of this set; here they are far more common.
Tau ThT inhib: qHTS for Inhibitors of Tau Fibril Formation, Thioflavin T Binding; recombinant tau K18 P301L, heparin-induced fibrillization, ThT fluorescence; Potency, µM (series often up to 57.4 µM), usual class: inhibitors; 270,000 compounds, 2.1% hits; also: nearly all actives have a fitted effect of over 55% in size
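Heparin-induced fibrillization of the P301L-mutant K18 repeat-domain fragment of human tau was followed by ThT binding in quantitative high-throughput format.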
NPSR antagonist: qHTS Assay for Antagonists of the Neuropeptide S Receptor: cAMP Signal Transduction; CHO-NPSR cells, cAMP TR-FRET, antagonist mode; 220,000 compounds, 1% hits; Q6W5P4; AID 1461, 2008; Potency, µM (series often up to 38.3 µM), hits mostly inhibitors; also: nearly all actives have a fitted effect of over 50% in size
Target sequence (Q6W5P4 whole entry, looked up): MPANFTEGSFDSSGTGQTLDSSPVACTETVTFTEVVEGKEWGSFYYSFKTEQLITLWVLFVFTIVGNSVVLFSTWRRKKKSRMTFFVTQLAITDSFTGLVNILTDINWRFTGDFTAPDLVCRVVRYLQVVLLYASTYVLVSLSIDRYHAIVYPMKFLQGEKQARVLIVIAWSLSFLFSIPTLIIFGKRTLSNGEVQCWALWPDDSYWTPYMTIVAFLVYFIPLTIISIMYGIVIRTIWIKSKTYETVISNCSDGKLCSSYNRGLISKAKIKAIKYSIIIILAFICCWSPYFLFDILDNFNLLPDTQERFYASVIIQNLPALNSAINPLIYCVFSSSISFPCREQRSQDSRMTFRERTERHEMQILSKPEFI
Tau fluor cs: Counterscreen qHTS for Inhibitors of Tau Fibril Formation, Fluorescence Polarization; tau K18 P301L Alexa594 fluorescence, heparin fibrillization; Potency, µM (titrated, usually from 57.7 µM); 280,000 compounds, 0.93% hits; also: nearly all actives have a fitted effect of over 55% in size
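Human tau K18 P301L (15 uM unlabeled, 0.24 uM Alexa 594-labeled) in 100 mM sodium acetate pH 7 with 20 uM heparin, 6 hr at 37 C. ThT 30 uM added, 1 hr ambient; Alexa 594 FP and total fluorescence read at 555/632 nm.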
JMJD2E inh: qHTS Assay for Inhibitors of Human Jumonji Domain Containing 2E (JMJD2E). Lysine-specific demethylase 4E (Homo sapiens), B2RXH2. JMJD2E catalytic domain, FDH-coupled NADH fluorescence (FDH is formaldehyde dehydrogenase). Potency, µM (series often up to 57.1 µM), hits mostly inhibitors. 230,000 compounds, 1.6% hits. AID 2147, 2009; active = well fitted inhibition curve with a large enough effect, not every such curve was filed as active; inconclusive = small, poorly fitted or top-dose-only effect, or another doubt; inactive = no such curve, though single readings can be large or run the other way; also: nearly all actives have a fitted effect of over 50% in size
Target sequence (B2RXH2 1-337 limits assumed): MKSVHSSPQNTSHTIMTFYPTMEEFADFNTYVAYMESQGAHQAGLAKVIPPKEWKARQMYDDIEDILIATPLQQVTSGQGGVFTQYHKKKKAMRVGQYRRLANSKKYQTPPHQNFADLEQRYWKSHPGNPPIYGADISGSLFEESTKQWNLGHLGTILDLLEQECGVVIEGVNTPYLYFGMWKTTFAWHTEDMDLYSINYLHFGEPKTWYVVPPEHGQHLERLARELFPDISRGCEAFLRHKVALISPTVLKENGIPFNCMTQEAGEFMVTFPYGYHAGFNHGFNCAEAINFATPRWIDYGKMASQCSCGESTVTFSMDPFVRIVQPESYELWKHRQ
PNC assembly inh: High Content Assay for Compounds that inhibit the Assembly of the Perinucleolar Compartment. PC3M PTB-GFP, PNC prevalence imaging, 16 h; stronger effect = lower value. activity change (PNC), negative = inhibition, % at 10 µM. 140,000 compounds, 3.1% hits. AID 2417, 2010;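 active = readout at or below -70, meaning at least 70% loss of cells showing the perinucleolar compartment, a nuclear body marking cancer cells; inconclusive = readout between -30 and a set limit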
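Compounds are pinned in duplicate onto adhered PC3M cells stably expressing GFP-tagged PTB and incubated 16 h at 37 C. Cells are then fixed, nuclei stained with Hoechst, and PNC-positive cells counted.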
Tau fibril FP: qHTS for Inhibitors of Tau Fibril Formation, Fluorescence Polarization; Microtubule-associated protein tau (Homo sapiens), P10636; K18 P301L tau heparin fibrillization, Alexa594 FP, 6 h; Potency, µM (highest dose often 57.7 µM), actives largely listed as inhibitors; 280,000 compounds, 0.39% hits; also: nearly all actives have a fitted effect of over 55% in size
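Compound effects on tau fibrillization are measured by Alexa 594 fluorescence polarization (ex 555, em 632 nm). K18 P301L tau is used at 15 uM with 0.24 uM labeled tracer, and 20 uM heparin induces aggregation over 6 hr at 37 C.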
Large screens that a line does not name were inactive; ! = a repeat was not active; [ ] = remark or other dose. Unless noted, calls follow the shape of the dose curve; as a rule, active = well fitted curve in the direction sought with a large enough effect; inconclusive = small, poorly fitted or top-dose-only effect, or another doubt; inactive = no such curve, though single readings can be large; an effect the other way counts as inactive or inconclusive.

CCN(CC)CCCNC(=O)C1CCN(S(C)(=O)=O)CC1	none (no result: NPSR antagonist, JMJD2E inh, PNC assembly inh)
O=[N+]([O-])c1cccc(/C=N/Nc2ccccn2)c1	Tau ThT inhib inconclusive (no result: PNC assembly inh)
CCOc1ccc(CCNC(=O)c2[nH]c3cc(OC)ccc3c2Sc2ccccc2)cc1OCC	none (no result: NPSR antagonist, JMJD2E inh, PNC assembly inh)
COc1cc(C2C(C#N)=C(C)NC3=C2C(=O)c2ccccc23)cc(OC)c1OC (centres undefined)	Tau ThT inhib inconclusive, NPSR antagonist inconclusive, PNC assembly inh -115.5
Cc1cccc(C(=O)NNc2ncnc3c2cnn3-c2ccc(C)cc2C)c1	none (no result: NPSR antagonist, JMJD2E inh, PNC assembly inh)
COC(CNC(=O)c1ccc(N2CCc3ccccc32)c([N+](=O)[O-])c1)OC	Tau ThT inhib inconclusive, Tau fluor cs inconclusive
O=C(c1ccc2c(c1)N(Cc1ccc(Cl)cc1)C(=O)c1ccccc1S2(=O)=O)N1CCOCC1	none (no result: NPSR antagonist, JMJD2E inh, PNC assembly inh)
CCCCN1C(=O)/C(=C(/C#N)C(=O)N2CCCC2)c2ccccc21	Tau ThT inhib inconclusive (no result: PNC assembly inh)
O=P(CCCCCCCCCP(=O)(c1ccccc1)c1ccccc1)(c1ccccc1)c1ccccc1	Tau ThT inhib inconclusive, NPSR antagonist 13µM
c1csc(C2Nc3cccc4cccc(c34)N2)c1	Tau ThT inhib 11µM, Tau fluor cs 16µM[quencher], JMJD2E inh inconclusive, Tau fibril FP inconclusive
CN1C(=O)/C(=C/c2ccc(O)c([N+](=O)[O-])c2)NC1=S	Tau ThT inhib 16µM, NPSR antagonist inconclusive (no result: PNC assembly inh)
Cc1nn(-c2ccccc2)c2c1N(CC(=O)N1CCN(c3ccccc3F)CC1)C(=O)CS2	none (no result: NPSR antagonist, JMJD2E inh, PNC assembly inh)
Oc1ccc(/C=N/Nc2nc(N3CCCC3)nc(N3CCCC3)n2)cc1O	Tau ThT inhib inconclusive, Tau fluor cs inconclusive, JMJD2E inh 18µM (no result: PNC assembly inh)
C=CCn1c(SCC(N)=O)nnc1-c1ccccc1O	none
CC(C)CCNc1nc(Nc2ccccc2)c2cnn(C)c2n1	Tau fluor cs inconclusive, Tau fibril FP inconclusive (no result: NPSR antagonist, JMJD2E inh, PNC assembly inh)
CCOc1ccc2c(O)csc2c1	Tau ThT inhib 25µM, Tau fibril FP inconclusive
CCCCSc1nnc(NC(=O)CCc2ccccc2)s1	PNC assembly inh -81
CC1CCCN(c2ccc(C(=O)NCc3ccc4c(c3)OCO4)cc2[N+](=O)[O-])C1 (centres undefined)	Tau ThT inhib inconclusive, Tau fluor cs inconclusive, PNC assembly inh inconclusive
CCCCCCCCCCCCCCCC(N)=O	none (no result: NPSR antagonist, PNC assembly inh)
COC(=O)C1=C(C(=O)OC)C(c2ccccc2O)c2sc(=O)[nH]c2S1 (centres undefined)	Tau ThT inhib 25µM, JMJD2E inh inconclusive
CCCCOc1cc(C(=O)NCCN(CC)CC)c2ccccc2n1	JMJD2E inh 32µM, PNC assembly inh -115!
CCCC(=O)C1=C(c2ccc(C)cc2)N(C(=O)CCC)n2cnnc2S1	Tau ThT inhib 15.8µM, Tau fluor cs inconclusive (no result: NPSR antagonist, JMJD2E inh, PNC assembly inh)
Cc1ccccc1Nc1nc(-c2sc(NC(=O)c3ccccc3)nc2C)cs1	Tau ThT inhib inconclusive, Tau fluor cs inconclusive, JMJD2E inh inconclusive
O=C(NN1C(=O)/C(=C/c2ccc(O)c([N+](=O)[O-])c2)SC1=S)c1ccccc1Cl	Tau ThT inhib 4µM, NPSR antagonist 6.3µM, Tau fluor cs inconclusive (no result: PNC assembly inh)
Cc1ccc(-n2nc(C(=O)Nc3ccc(C)c(F)c3)c3c4ccccc4n(C)c3c2=O)cc1	none (no result: NPSR antagonist, JMJD2E inh, PNC assembly inh)
Cc1cccc(N=Nc2c(C)nn(-c3ccccc3)c2N)c1C	Tau ThT inhib 7.1µM, Tau fluor cs inconclusive, PNC assembly inh -134
Oc1ccc(NC(=S)N=Nc2c(O)[nH]c3ccccc23)cc1	Tau ThT inhib 14µM, Tau fluor cs inconclusive (no result: PNC assembly inh)
O=C(Nc1cc(Cl)cc(Cl)c1)c1cccc(OC(F)F)c1	Tau ThT inhib inconclusive, NPSR antagonist inconclusive, Tau fluor cs inconclusive, PNC assembly inh inconclusive, Tau fibril FP 20µM
Cc1cc(C)c2c(c1)NC(=O)C2(O)CC(=O)c1cccs1 (centres undefined)	Tau ThT inhib inconclusive
O=C(Cn1nnc(-c2ccccc2)n1)N=Nc1c(O)[nH]c2ccccc12	none
O=C(NCc1ccco1)c1ccc2c(c1)N(Cc1ccc(F)cc1)C(=O)c1ccccc1S2=O (centres undefined)	none (no result: NPSR antagonist, JMJD2E inh, PNC assembly inh)
CC1CCCN(C(=S)SCC(=O)c2cc(Br)cc(Br)c2O)C1 (centres undefined)	Tau ThT inhib 16µM, Tau fluor cs inconclusive, JMJD2E inh inconclusive, Tau fibril FP inconclusive (no result: PNC assembly inh)
CCOc1ccccc1CNC(=O)c1cc(-c2ccc(C)c(C)c2)nc2ccccc12	none (no result: NPSR antagonist, JMJD2E inh, PNC assembly inh)
COc1ccc(CNC(=O)CCc2c(C)c3cc4c(C)c(C)oc4cc3oc2=O)cc1	none (no result: NPSR antagonist, JMJD2E inh, PNC assembly inh)
Cc1ccc(NC(=O)CSc2nnc(CNC(=O)c3c(F)cccc3Cl)o2)cc1	PNC assembly inh -91
CCOC(=O)C1CCN(S(=O)(=O)c2ccc(OCC(=O)OC)cc2)CC1	PNC assembly inh inconclusive
O=C(O)CN1C(=O)/C(=C/c2ccc(N3CCCCC3)o2)SC1=S	Tau ThT inhib 16µM, JMJD2E inh 32µM, Tau fibril FP inconclusive (no result: PNC assembly inh)
N#CC1(C#N)C2=C(CCCC2)NC(c2ccccc2)C1(C#N)C#N (centres undefined)	Tau ThT inhib 25µM, Tau fluor cs inconclusive, JMJD2E inh inconclusive, Tau fibril FP inconclusive
CCN(CC)c1ccc2cc(C(=O)Nc3ccccn3)c(=O)oc2c1	Tau ThT inhib inconclusive, JMJD2E inh 4.5µM, PNC assembly inh inconclusive
Cc1ccc(CNc2nc(-c3cccs3)nc3ccccc23)cc1	Tau fluor cs inconclusive, JMJD2E inh inconclusive, Tau fibril FP 40µM
CC1=NN(c2ccccc2)C(=O)C1N=Nc1ccc(C)cc1 (centres undefined)	none (no result: PNC assembly inh)
N#CC(C#N)=Cc1ccc(NC(=O)c2ccc(Br)cc2)cc1	Tau ThT inhib inconclusive, JMJD2E inh 20µM, Tau fibril FP inconclusive (no result: PNC assembly inh)
CCC(C)NC(=O)CSc1nc2n[nH]c(C)c2c(=N)n1-c1ccc(C)c(Cl)c1 (centres undefined)	none (no result: NPSR antagonist, JMJD2E inh, PNC assembly inh)
CCOC(=O)c1c(C)oc2nc(C)nc(NCC3CCN(Cc4ccccc4C)CC3)c12	none (no result: NPSR antagonist, JMJD2E inh, PNC assembly inh)
COc1ccccc1NC(=O)CN1CCN(Cc2ccccc2)CC1	PNC assembly inh -87
N#CC(C#N)=C(N)/C(C#N)=C/c1ccc2[nH]ccc2c1	Tau ThT inhib 14µM, Tau fluor cs inconclusive (no result: NPSR antagonist, JMJD2E inh, PNC assembly inh)
Cc1[nH][nH]c(=O)c1C(c1ccc(-c2cccc(Cl)c2)o1)c1c(C)[nH][nH]c1=O	Tau fluor cs inconclusive, JMJD2E inh inconclusive, Tau fibril FP inconclusive (no result: Tau ThT inhib, PNC assembly inh)
CCOC(=O)c1c(S(=O)(=O)N2CCC(C(=O)N3CCN(c4cc(C)ccc4C)CC3)CC2)c(C)n(C)c1C	none (no result: NPSR antagonist, JMJD2E inh, PNC assembly inh)
COc1cc(/C=C2/CCC/C(=C\c3cc(O)c(OC)c(Cl)c3)C2=O)cc(Cl)c1O	Tau ThT inhib 11µM, NPSR antagonist 7.9µM, Tau fluor cs inconclusive, Tau fibril FP inconclusive
O=C(O)C1CCN(S(=O)(=O)c2ccc(Oc3ccccc3)cc2)CC1	PNC assembly inh -83

Source: PubChem BioAssay
